# PubChem BioAssay (EPA / NIEHS)
# Where “and” joins values, the source holds several entries; their conditions need not be identical. Equal entries are not always repeated. Inconclusive results are not listed. Calls of active or inactive are those of the source. How the source made its calls: active means hit-call score of the fitted dose curve at least 0.9, where 1 is the maximum; inconclusive means response in the unintended direction; inactive means score below 0.9.
# Key:
# [1] = Tanguay_ZF_120hpf_YSE_legacy: (Legacy) Oregon State University Tanguay Lab 120 Hour Post-fertilization zebrafish Assay for Yolk Sac Edema (AID 2283634)
# Procedure, shortened: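 Dechorionated Tropical 5D wild-type zebrafish embryos were exposed statically, one per well, from 6 to 120 hpf at 28C in 0.64% DMSO. Yolk sac edema was scored present/absent by brightfield at 120 hpf, and dead embryos were excluded.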
# [2] = Tanguay_ZF_120hpf_AXIS_legacy: (Legacy) Oregon State University Tanguay Lab 120 Hour Post-fertilization zebrafish Assay for Body Axis Malformation (AID 2283635)
# Procedure, shortened: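 Dechorionated wild-type Tropical 5D zebrafish embryos, one per well, statically exposed from 6 hpf to 120 hpf at 28C in 0.64% DMSO final. Body axis malformation scored present/absent by brightfield microscopy at 120 hpf; dead embryos excluded.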
# [3] = Tanguay_ZF_120hpf_EYE_legacy: (Legacy) Oregon State University Tanguay Lab 120 Hour Post-fertilization zebrafish Assay for Eye Malformation (AID 2283636);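 further: binary presence or absence of eye malformation scored by brightfield in 120 hpf larvae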
# Procedure, shortened: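 Dechorionated wild-type Tropical 5D zebrafish embryos were exposed statically from 6 hpf, one per well, to 120 hpf at 28C in sealed, foil-covered plates with 0.64% DMSO. Eye malformation was scored present/absent by brightfield microscopy against DMSO controls.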
# [4] = Tanguay_ZF_120hpf_SNOU_legacy: (Legacy) Oregon State University Tanguay Lab 120 Hour Post-fertilization zebrafish Assay for Snout Malformation (AID 2283637)
# Procedure, shortened: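 Tropical 5D wild-type zebrafish embryos, dechorionated with pronase at 4 hpf, were exposed singly from 6 hpf to 120 hpf statically at 28C in 0.64% DMSO. Snout malformation was scored present/absent by brightfield microscopy, fitted against DMSO.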
# [5] = Tanguay_ZF_120hpf_JAW_legacy: (Legacy) Oregon State University Tanguay Lab 120 Hour Post-fertilization zebrafish Assay for Jaw Malformation (AID 2283638)
# Procedure, shortened: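 Dechorionated Tropical 5D wild-type zebrafish embryos, one per well, exposed statically from 6 hpf to 120 hpf at 28C in 0.64% DMSO. Jaw malformation was scored by brightfield microscopy as present or absent. It was not scored in dead embryos.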
# [6] = Tanguay_ZF_120hpf_OTIC_legacy: (Legacy) Oregon State University Tanguay Lab 120 Hour Post-fertilization zebrafish Assay for Otic Vesicle Malformation (AID 2283639)
# Procedure, shortened: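 Otic vesicle malformation is read as a yes/no morphology call at 120 hpf. Exposure is static at 28C with 0.64% (vol/vol) DMSO; embryos that die are excluded from non-mortality endpoints.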
# [7] = Tanguay_ZF_120hpf_PE_legacy: (Legacy) Oregon State University Tanguay Lab 120 Hour Post-fertilization zebrafish Assay for Pericardial Edema (AID 2283640)
# Procedure, shortened: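 Tropical 5D wild-type zebrafish embryos were statically exposed until 120 hpf at 28C, with 0.64% DMSO final. Pericardial edema was scored by brightfield as present or absent; endpoints were not scored in dead embryos.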
# [8] = Tanguay_ZF_120hpf_BRAI_legacy: (Legacy) Oregon State University Tanguay Lab 120 Hour Post-fertilization zebrafish Assay for Brain Malformation (AID 2283641)
# Procedure, shortened: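 Tropical 5D wild-type zebrafish embryos exposed statically until 120 hpf at 28C, 0.64% DMSO final, sealed and dark. Brain malformation scored present/absent by brightfield at 120 hpf; dead embryos excluded. Trimethyltin chloride 5uM positive control.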
# [9] = Tanguay_ZF_120hpf_SOMI_legacy: (Legacy) Oregon State University Tanguay Lab 120 Hour Post-fertilization zebrafish Assay for Somite Malformation (AID 2283647)
# Procedure, shortened: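 Dechorionated Tropical 5D wild-type zebrafish embryos, one per well from 6 hpf, statically exposed at 28C to 120 hpf in 0.64% DMSO; somite malformation scored present/absent by brightfield; trimethyltin 5 uM positive control; dead embryos not scored.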
# [10] = Tanguay_ZF_120hpf_PFIN_legacy: (Legacy) Oregon State University Tanguay Lab 120 Hour Post-fertilization zebrafish Assay for Pectoral Fin Malformation (AID 2283648);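 further: each larva judged yes or no for fin defect by brightfield with dead larvae skipped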
# Procedure, shortened: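 Tropical 5D wild-type embryos, dechorionated with pronase at 4 hpf, were placed singly in wells at 6 hpf and statically exposed until 120 hpf at 28C, sealed and dark, with 0.64% (vol/vol) final DMSO; pectoral fin malformation scored present/absent.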
# [11] = Tanguay_ZF_120hpf_CFIN_legacy: (Legacy) Oregon State University Tanguay Lab 120 Hour Post-fertilization zebrafish Assay for Caudal Fin Malformation (AID 2283649)
# Procedure, shortened: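 Dechorionated Tropical 5D wild-type embryos, one per well from 6 hpf, static exposure to 120 hpf at 28C in 0.64% DMSO. Caudal fin malformation scored by brightfield as present/absent; not scored in dead embryos.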
# [12] = Tanguay_ZF_120hpf_PIG_legacy: (Legacy) Oregon State University Tanguay Lab 120 Hour Post-fertilization zebrafish Assay for Pigmentation Malformation (AID 2283650)
# Procedure, shortened: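 Tropical 5D wild-type zebrafish embryos, dechorionated with pronase at 4 hpf, were exposed singly from 6 hpf to 120 hpf statically at 28C in sealed, dark plates with 0.64% DMSO; pigmentation scored present/absent by brightfield microscopy, fitted against DMSO.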
# [13] = Tanguay_ZF_120hpf_CIRC_legacy: (Legacy) Oregon State University Tanguay Lab 120 Hour Post-fertilization zebrafish Assay for Circulatory Malformation (AID 2283651)
# Procedure, shortened: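 Using wild-type Tropical 5D zebrafish, we exposed dechorionated embryos from 6 to 120 hpf in embryo medium with 0.64% DMSO. Circulatory defects were scored as present or absent; 5uM trimethyltin chloride served as positive control.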
# [14] = target: Cellular tumor antigen p53 (Homo sapiens) (UniProt P04637); experiment: TOX21_p53_BLA_p3_ratio: Tox21 HCT-116 p53 Agonism Beta-lactamase Assay, Ratio, Phase 3 (AID 2283596)
# Chain of Cellular tumor antigen p53 (Homo sapiens) (P04637 whole entry, looked up): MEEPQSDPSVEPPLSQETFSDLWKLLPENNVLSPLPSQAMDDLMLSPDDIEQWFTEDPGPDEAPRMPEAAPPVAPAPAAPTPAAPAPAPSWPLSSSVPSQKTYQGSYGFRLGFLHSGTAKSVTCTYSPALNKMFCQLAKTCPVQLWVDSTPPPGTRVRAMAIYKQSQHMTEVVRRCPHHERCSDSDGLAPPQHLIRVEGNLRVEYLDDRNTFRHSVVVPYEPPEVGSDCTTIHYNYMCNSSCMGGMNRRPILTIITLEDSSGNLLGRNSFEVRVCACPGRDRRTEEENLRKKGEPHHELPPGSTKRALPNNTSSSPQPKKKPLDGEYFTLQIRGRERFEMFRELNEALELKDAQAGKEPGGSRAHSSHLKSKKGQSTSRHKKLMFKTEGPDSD
# Procedure, shortened: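 HCT116 p53-bla cells (4000/well) given compound in DMSO (217-fold dilution) after 5 h, incubated 16 h at 37C. CCF4-AM substrate 2 h at room temperature; 460/530 nm emission ratio, gain fitted against DMSO.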
# [15] = TOX21_p53_BLA_p4_viability: Viability Assessment in the Tox21 HCT-116 p53 Agonism Beta-lactamase Assay, Phase 4 (AID 2283597);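 further: hits lower the luminescence signal meaning cytotoxicity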
# Procedure, shortened: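 HCT-116 p53-bla cells, 4000/well, dosed after 5 h attachment and incubated 16 h at 37 °C, 5% CO2. Viability from CellTiter-Glo ATP luminescence after 30 min at room temperature, taken after the beta-lactamase read; loss of signal indicates cytotoxicity.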
# [16] = target: Cellular tumor antigen p53 (Homo sapiens) (UniProt P04637); experiment: TOX21_p53_BLA_p5_ratio: Tox21 HCT-116 p53 Agonism Beta-lactamase Assay, Ratio, Phase 5 (AID 2283599)
# Procedure, shortened: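 HCT-116 cells carrying a p53-inducible beta-lactamase reporter were seeded at 4000 cells/well and dosed after 5 h with compound in DMSO (217-fold dilution). After 16 h at 37C, CCF4-AM substrate was added for 2 h, and the 460/530 nm emission ratio was scored as gain-of-signal versus DMSO.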
# [17] = target: Cellular tumor antigen p53 (Homo sapiens) (UniProt P04637); experiment: TOX21_p53_BLA_p4_ratio: Tox21 HCT-116 p53 Agonism Beta-lactamase Assay, Ratio, Phase 4 (AID 2283601)
# Procedure, shortened: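 HCT116 cells carrying an inducible beta-lactamase reporter were plated at 4000 cells/well, rested 5 h, then exposed to compounds in DMSO (217-fold dilution) for 16 h at 37C. CCF4-AM substrate was loaded 2 h at room temperature; 460/530 nm emission ratio scored gain-of-signal versus DMSO.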
# [18] = TOX21_p53_BLA_p5_viability: Viability Assessment in the Tox21 HCT-116 p53 Agonism Beta-lactamase Assay, Phase 5 (AID 2283600)
# Procedure, shortened: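 HCT-116 p53 beta-lactamase reporter cells, 4000/well, were exposed to compound (pin transfer, 217-fold dilution) for 16 hours at 37C. Cellular ATP was read by CellTiter-Glo luminescence after 30 min at room temperature.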
smiles,measurement,setting,value
CCCN(CCC)c1c([N+](=O)[O-])cc(S(N)(=O)=O)cc1[N+](=O)[O-],outcome,[1],inactive
same,outcome,[2],inactive
same,outcome,[3],inactive
same,outcome,[4],inactive
same,outcome,[5],inactive
same,outcome,[6],inactive
same,outcome,[7],inactive
same,outcome,[8],inactive
same,outcome,[9],inactive
same,outcome,[10],inactive
same,outcome,[11],inactive
same,outcome,[12],inactive
same,outcome,[13],inactive
N#Cc1cc(Br)c(O)c(Br)c1,AC50,[14],57.5 µM (active) and 55.7 µM (active)
same,outcome,[15],inactive
same,AC50,[16],57.3 µM (active) and 72.4 µM (active)
same,AC50,[17],57.9 µM (active) and 74.3 µM (active)
same,outcome,[1],inactive
same,outcome,[2],inactive
same,outcome,[3],inactive
same,outcome,[4],inactive
same,outcome,[5],inactive
same,outcome,[6],inactive
same,outcome,[7],inactive
same,outcome,[8],inactive
same,outcome,[9],inactive
same,outcome,[10],inactive
same,outcome,[12],inactive
same,outcome,[13],inactive
COC(=O)C(C)Oc1ccc(Oc2ccc(Cl)cc2Cl)cc1 (stereo not drawn),outcome,[14],inactive
same,outcome,[15],inactive
same,outcome,[16],inactive
same,outcome,[1],inactive
same,outcome,[2],inactive
same,outcome,[3],inactive
same,outcome,[4],inactive
same,outcome,[5],inactive
same,outcome,[6],inactive
same,outcome,[7],inactive
same,outcome,[8],inactive
same,outcome,[9],inactive
same,outcome,[10],inactive
same,outcome,[12],inactive
same,outcome,[13],inactive
COc1nc(C)nc(NC(=O)NS(=O)(=O)c2ccccc2Cl)n1,outcome,[14],inactive
same,outcome,[18],inactive
same,outcome,[17],inactive
COc1cnc(OC)n2nc(NS(=O)(=O)c3c(OCC(F)F)cccc3C(F)(F)F)nc12,outcome,[14],inactive
same,outcome,[18],inactive
same,outcome,[17],inactive
same,outcome,[2],inactive
same,outcome,[3],inactive
same,outcome,[4],inactive
same,outcome,[5],inactive
same,outcome,[6],inactive
same,outcome,[7],inactive
same,outcome,[9],inactive
same,outcome,[10],inactive
same,outcome,[12],inactive
same,outcome,[13],inactive
CC(C)C1(C)N=C(c2nc3ccccc3cc2C(=O)O)NC1=O (stereo not drawn),outcome,[14],inactive
same,outcome,[15],inactive
same,outcome,[16],inactive
same,outcome,[17],inactive
same,outcome,[1],inactive
same,outcome,[3],inactive
same,outcome,[4],inactive
same,outcome,[5],inactive
same,outcome,[6],inactive
same,outcome,[7],inactive
same,outcome,[8],inactive
same,outcome,[9],inactive
same,outcome,[10],inactive
same,outcome,[12],inactive
same,outcome,[13],inactive
CC1=C(C(=O)Nc2ccccc2)SCCO1,outcome,[14],inactive
same,outcome,[15],inactive
same,outcome,[16],inactive
same,outcome,[18],inactive
same,outcome,[17],inactive
same,outcome,[1],inactive
same,outcome,[2],inactive
same,outcome,[4],inactive
same,outcome,[5],inactive
same,outcome,[6],inactive
same,outcome,[7],inactive
same,outcome,[8],inactive
same,outcome,[12],inactive
same,outcome,[13],inactive
C=CCC1=C(C)[C@@H](OC(=O)[C@@H]2[C@@H](C=C(C)C)C2(C)C)CC1=O,outcome,[14],inactive
same,outcome,[15],inactive
same,outcome,[16],inactive
same,outcome,[18],inactive
same,outcome,[17],inactive
same,outcome,[1],inactive
same,outcome,[3],inactive
same,outcome,[7],inactive
same,outcome,[8],inactive
same,outcome,[9],inactive
same,outcome,[10],inactive
same,outcome,[11],inactive
same,outcome,[12],inactive
same,outcome,[13],inactive
